D2 PAM-1: potentiates the human D2 dopamine receptor allosterically. P14416. DiscoveRx D2 beta-arrestin cells, luminescence, 90 min; 100% = 57 uM dopamine signal. potentiation, % (no concentration beside the values). actives 0.23% (n = 360,000). AID 624464; in the data active = potentiation above about 50%
Target sequence (P14416 whole entry, looked up): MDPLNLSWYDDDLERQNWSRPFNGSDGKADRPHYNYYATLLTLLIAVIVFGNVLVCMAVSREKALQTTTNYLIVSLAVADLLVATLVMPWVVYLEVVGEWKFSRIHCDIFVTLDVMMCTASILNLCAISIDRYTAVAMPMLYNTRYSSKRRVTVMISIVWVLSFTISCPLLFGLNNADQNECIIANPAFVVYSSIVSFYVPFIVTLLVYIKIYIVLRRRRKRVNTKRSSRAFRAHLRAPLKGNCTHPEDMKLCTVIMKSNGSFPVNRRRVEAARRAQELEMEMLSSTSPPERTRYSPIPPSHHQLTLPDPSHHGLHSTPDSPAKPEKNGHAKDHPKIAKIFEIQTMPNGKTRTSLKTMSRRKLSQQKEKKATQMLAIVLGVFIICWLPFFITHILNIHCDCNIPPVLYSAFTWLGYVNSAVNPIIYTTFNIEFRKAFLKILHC
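D2 cells co-treated with compound plus 50 nM dopamine (EC20) for 90 min at 37 deg C to detect potentiation. Beta-arrestin recruitment was read as enzyme-fragment luminescence after 1 h at ambient temperature. Full response was set by 57 uM dopamine.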
D2 ag-1: activates the human D2 dopamine receptor | P14416 | HEK293 T-REx D2 cells, calcium flux agonist mode | activation, % at 2 µM | actives 0.53% (n = 340,000);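 active = activation over 3 SD above normal in the single-dose calcium agonist read, cut at about 30% in these data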; note: 0% is about no effect
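Calcium-flux readout, 1 cycle/sec over 180 s following compound pin transfer, in inducible HEK293 Trex D2 cells (force-coupled); dopamine controls included. Positive calcium responses during this window marked compounds as potential agonists.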
D2 antagonist: antagonists of human D2 dopamine receptor. actives 2% (n = 340,000). inhibition, % at 10 µM. AID 485344. HEK293 TREx D2 cells, calcium flux, dopamine EC80; in the data active = inhibition above about 30%; inactive = below that, where a call was filed; note: 0% is about no effect
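Inhibition of EC80 dopamine-driven calcium flux, recorded kinetically, defines activity here; cells are a tetracycline-induced HEK293 T-REx line expressing force-coupled D2.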
D2 PAM-2: positively modulates the human D2 dopamine receptor allosterically; P14416; HEK293 T-REx D2, calcium flux, EC20 dopamine potentiation; potentiation, % at 10 µM; actives 0.34% (n = 340,000); AID 485347;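 active = potentiation over 3 SD above the plate norm, cut at about 30% in these data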; note: 0% is about no effect
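Potentiation of an EC20 dopamine calcium response measured kinetically over 180 s, after a preceding 180 s compound-only read flagging agonists. Cells: inducible Hek293 Trex D2 line, 4000/well, cultured overnight at 30 C before dye loading.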
D2 ag-2: activates the human D2 dopamine receptor; P14416; DiscoveRx PathHunter D2 beta-arrestin, luminescence, 90 min; 100% = 57 uM dopamine signal; activation, % (concentration not given with the values); actives 0.084% (n = 360,000); AID 624465; in the data active = activation above about 40%
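Agonist mode: compounds alone added to overnight-plated D2 PathHunter cells for 90 min at 37 C, with 57 uM final dopamine (EC100) defining full response. Beta-arrestin recruitment detected by chemiluminescent reagent, read after 1 h at ambient temperature.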
* = called active by the depositor; ? = inconclusive; . = no result shown. In the library only some 2.4% were active in any assay of this set; here they are far more common.

SMILES	D2 PAM-1	D2 ag-1	D2 antagonist	D2 PAM-2	D2 ag-2
CC1CCC(NC(=O)c2ccc(-n3cncn3)c([N+](=O)[O-])c2)CC1 (configuration not stated)	27	1	36*	-7	-4
COc1cccc(CNC(=O)c2cnc3c(-c4ccc(F)cc4)c(C)nn3c2C)c1	.	0	.	8	.
CCC(CC)C(=O)N(c1ccc(F)cc1)C1C=CS(=O)(=O)C1 (configuration not stated)	-7	1	73*	1	2
Cc1cc(NC(=O)CSc2ccccc2)no1	-22	-1	2	6	-2
Cc1cccc(C)c1OCc1cc(=O)n2c(-c3ccccc3)csc2n1	.	0	.	.	.
Cc1ccc(NC2=Nc3ccccc3CC2)cc1	-56	1	61*	-27	-5
CC1CCc2nc(NC(=O)CN3CCN(Cc4ccc5c(c4)OCO5)CC3)sc2C1 (configuration not stated)	-31	0	72*	-36	0
COc1cccc(OC)c1-c1nn(-c2ncc(C(F)(F)F)cc2Cl)c(=O)o1	-12	3	38*	10	-6
COCc1nnc(NC(C)=O)s1	-4	0	32*	-9	-2
Cc1ccc2nc(SCc3nc(-c4ccc(Cl)cc4)no3)[nH]c2c1	.	0	.	-6	.
Cc1ccc2oc(=O)c3cc(C(=O)NCCCN4CCCC(C)C4)sc3c2c1 (configuration not stated)	-32	0	43*	-18	-2
COc1ccc(Cl)cc1NC(=O)NCCN1CCCCC1	-9	0	58*	-27	-2
COc1ccc(N2CCN(C(=O)COc3ccccc3C#N)CC2)cc1	.	0	.	-3	.
Cc1cccc(NC(=O)c2ccc(NS(=O)(=O)c3cccc4cccnc34)cc2)c1	0	.	.	.	1
c1ccc(-c2nccc(-c3ccc(-n4cnc5ccccc54)cc3)n2)cc1	-10	0	-5	4	-3
COc1ccccc1NC(=O)c1ccc2c(c1)nnn2C	-2	0	71*	3	-6
CCCCNC(=O)CSc1cc(=O)n(C)c2ccccc12	-6	-1	35*	-3	-4
CN(C)CCCN1C(=O)c2cccc3c([N+](=O)[O-])ccc(c23)C1=O	63*	1	1	-4	?
C[C@@H]1CCCCCCCCC(=O)OCCN(C(=O)OC(C)(C)C)[C@H](C)CCCCCCCCC(=O)OCCN1C(=O)OC(C)(C)C	-10	.	.	.	-2
O=C(NCCc1ccc(Cl)cc1)C1CCN(c2cnccn2)CC1	2	-1	0	-3	1
Cc1cc(=O)n(CC(C)O)c(O)c1C#N (configuration not stated)	62*	-1	-22	6	5
COc1ccccc1/C=C\C(=O)NCC(=O)N/N=C/c1ccc(O)cc1O	-11	-2	77*	-21	-2
COc1cccc(C(=O)NCCNC(=O)c2ccco2)c1	-1	0	-1	4	-3
COc1ccc(Cl)cc1NC(=S)NCCc1ccc(S(N)(=O)=O)cc1	-16	0	24	-3	-4
C=CCN1CCc2c(cc(O)c(O)c2Br)[C@@H](c2ccccc2)C1	66*	.	.	.	59*
SMILES	D2 PAM-1	D2 ag-1	D2 antagonist	D2 PAM-2	D2 ag-2
CCN1CCN(C/C(C)=C/c2ccccc2)CC1	2	1	23	-19	1
O=C(O)c1cc(N/N=C/c2ccc(N3CCOCC3)s2)ccc1Cl	22	0	-17	20	11
CCOC(=O)c1ccccc1NC(=O)C1CC(=O)N(C2CCCCC2)C1 (configuration not stated)	-5	1	41*	-22	-4
COC(=O)N/N=C/c1cccc(OCCSc2ccc(Cl)cc2)c1	10	-1	1	0	-10
S=C1SCN(Cc2ccccn2)CN1Cc1ccco1	-4	1	36*	-4	2
NC(=O)C1CCN(C(=O)COc2ccc3ccc(=O)oc3c2)CC1	-4	1	-5	-14	-4
CCOC(=O)/C=C/C(=O)OCc1csc(CC(=O)Nc2ccccc2C)n1	8	1	-2	-2	-7
O=C(Nc1nnc([C@@H]2O[C@H](CO)[C@@H](O)[C@H]2O)s1)Nc1ccccc1C(F)(F)F	-15	.	.	.	-4

Compound activity deposited in PubChem by National Center for Advancing Translational Sciences (NCATS).
